Sampled rows, rich in hits. Any-hit rate of the full collection: about 3.5%.
mHTT-CaM PPI inh – mutant huntingtin-calmodulin interaction inhibitors – biochemical, AlphaScreen, primary screen; inhibition, % at 15 µM; AID 1671202, 2021; hit rate 3.6% among 190,000; P42858; AlphaScreen His-mHTT/GST-CaM binding, luminescence;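 note: 0% = both proteins with DMSO and 100% = one protein alone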
Pf apPOL block – Pf-apPOL inhibitors, biochemical, fluorescence. Recombinant Pf-apPOL, molecular beacon fluorescence, 1.5 h. inhibition, % at 10 µM. hit rate 0.25% among 210,000. AID 1794808, 2022
* = called active by the depositor; x = not tested or not shown; ! = not confirmed by another sample. Cut-off read from the data, not from the text of the source: active = inhibition above about 50%; inactive = the rest.

SMILES	mHTT-CaM PPI inh	Pf apPOL block
C=CCOc1ccc(/C=c2\sc3nc(-c4cccs4)nn3c2=O)cc1	-2	-7
COCCNC(=O)c1ccccc1N(Cc1ccccc1)S(=O)(=O)c1ccccc1	9	7
O=C1Nc2ccccc2SC1c1ccccc1 (stereo unspecified)	x	-3
CC1CCN(c2ncc3c(n2)CCC(C(=O)NCCC2=CCCCC2)C3)CC1 (stereo unspecified)	1	-3
COc1cccc2sc(Nc3nc4ccc(S(C)(=O)=O)cc4s3)nc12	-36	-252
O=c1c2cn[nH]c2nc(SCc2cccc([N+](=O)[O-])c2)n1-c1ccc(Cl)cc1	33	-5
COc1cc(CN2CCN(c3cc(C)ccc3C)CC2)cc(OC)c1OC	10	-2
Cc1ccc2nc(-c3ccc(C)o3)c(NC(=O)C3CCCCC3)n2c1	56*	3
O=C1C=CC(=NS(=O)(=O)c2ccc(F)cc2)C=C1	50*	-9
CNC(=O)c1cc(Nc2nnc(-c3ccc(O)cc3)c3ccccc23)ccc1OC	19	-15
CCn1ccc2sc(C)c(C(=O)NCc3cccc(Br)c3)c2c1=O	8	-5
O=C(Oc1ccc2c(c1)OC(=Cc1ccccc1)C2=O)c1ccco1	4	-4
O[C@H]1C[C@H](c2ccccc2)N(CC2CCCCC2)C[C@@H]1n1cc(-c2ccc(F)cc2)nn1	55*	1
CCCCC(NC(C)=O)c1nc2ccccc2n1Cc1ccccc1F (stereo unspecified)	11	6
O=[N+]([O-])c1cccc(CN2CCC(O)CC2)c1	-5	-14
CCc1ccc(C2=C/C(=C/c3ccc(C)c(OC)c3)C(=O)O2)cc1	-3	10
O=C1CCC(=O)N1c1ccc(Sc2ccc([N+](=O)[O-])cc2)cc1	5	-4
COc1ccc(C(Nc2cc(C)ccn2)c2ccc3cccnc3c2O)cc1O (stereo unspecified)	100*	-18
CCn1c(CCNC(=O)c2cccc(N(C)C)c2)nc2c(C)cccc2c1=O	59*	1
O=C(CSc1nc2[nH]ncc2c(=O)n1-c1cccc(Cl)c1)c1ccc(Cl)cc1	18	-5
COCc1cc(CN2CCCC2)c(O)c2ncccc12	100*	3
COc1ccc(C(O)=C2C(=O)C(=O)N(CCN(C)C)C2c2cccnc2)cc1Cl (stereo unspecified)	-6	-2
O=C(Cc1cccs1)Nc1nnc(C2CC(=O)N(c3ccccc3)C2)o1 (stereo unspecified)	60*	12
Cc1cc(C)cc(N2CC(C(=O)N(C)Cc3ccccc3)CC2=O)c1 (stereo unspecified)	4	-3
CC(NC(=O)c1ccc(NC(=O)C2CC2)cc1N1CCCCCC1)c1ccccn1 (stereo unspecified)	7	-2
SMILES	mHTT-CaM PPI inh	Pf apPOL block
Cc1ccccc1CSCc1ccc(C(=O)N2CCC(c3ccncc3)CC2)o1	58*	-1
CSc1ccc(C(=O)Nc2cc(C)nn2-c2ccccc2)cc1	2	1
Cc1ccc(S(=O)(=O)N=Cc2ccc(F)cc2)cc1	23	0
c1cc(Nc2cccc3nccnc23)c2nccnc2c1	22	-13
CN(C)C(=O)CCSc1ccc(Cl)cc1	-1	-2
COc1ccc(N2CC(c3nnc(NC(=O)COc4ccc(F)cc4)o3)CC2=O)cc1 (stereo unspecified)	19	2
Fc1ccc(CN2CCc3nc(Nc4ccc5c(c4)OCCO5)ncc3C2)cc1F	53*	-3
CC(=O)N1CCN(CC(=O)N2N=C(c3cccc(C)c3)CC2c2ccc(C)cc2)CC1 (stereo unspecified)	82*	-5
O=C(CSc1nnc(-c2ccco2)c(-c2ccco2)n1)Nc1cccc([N+](=O)[O-])c1	98*	4
Clc1ccc(C=NCC2COc3ccccc3O2)cc1 (stereo unspecified)	0	-2
O=C1NCC(CN(c2ccccc2)c2ccccc2)O1 (stereo unspecified)	83*	-3
COc1ccc(-c2csc(Nc3ncccc3C)n2)cc1C	26	5
CCC(C(=O)O)N1C(=O)C(=Cc2cc(OC)c(OC)c(OC)c2)SC1=S (stereo unspecified)	19	2
CCNC(=O)CCC(=O)N1CC2CCCN2c2ccccc21 (stereo unspecified)	11	-3
CC1(C(=O)NC2CCCCCC2)Cc2ccccc2C(=O)N1Cc1ccco1 (stereo unspecified)	-6	-1
O=C(NCc1cccc(C(F)(F)F)c1)C1CCN(c2cncnc2N2CCCC2)CC1	63*	3
CN1CCN(c2ccc([N+](=O)[O-])c(Sc3cccc4cccnc34)c2)CC1	35	-1
Cc1cc(/C=C2\NC(=O)N(Cc3ccc(Cl)cc3)C2=O)c(C)n1-c1ccc(C#N)cc1	51*	-4
CC(=O)NCC(=O)NC(C(=O)Nc1ccc2c(c1)OCO2)c1ccc(C)cc1 (stereo unspecified)	5	-4
O=C(c1ccccc1)c1ccccc1NC(=O)C1CCCN1Cc1ccccc1 (stereo unspecified)	x	0
Cc1ccnc(NS(=O)(=O)c2ccc(NC(=O)C(C)C)cc2)n1	-6	-7
COc1cc(CN(CCO)Cc2ccccc2)c([N+](=O)[O-])cc1OC	5	-5
CCC(=O)NC(c1cccc([N+](=O)[O-])c1)c1ccc2cccnc2c1O (stereo unspecified)	100*	-2
C[N+]1=C2CCCCC2(C)c2ccccc21 (stereo unspecified)	x	1
O=C(c1ccc(C(F)(F)F)cc1)N1CCC(=O)N([C@H](COCc2ccc(C(F)(F)F)cc2)Cc2ccccc2)CC1	99*	-1
SMILES	mHTT-CaM PPI inh	Pf apPOL block
Cc1ccnc(Nc2nc(-c3cccnc3)cs2)c1	7	72*!
O=C(O)CCCCCN1C(=O)C(=Cc2ccc3c(c2)OCO3)SC1=S	52*	14
COc1ccc(OC)c(N2CCN(Cc3ccc(F)cc3)C(C)C2=O)c1 (stereo unspecified)	74*	4
Cc1cc(NS(=O)(=O)c2ccc(N/C=C/C(=O)c3cccs3)cc2)nc(C)n1	30	-14
Cc1ccc(CNC(=O)C2CCN(S(=O)(=O)N3CCC4(CC3)OCCO4)CC2)cc1	-5	-8
CC(C)N(CCCNC(=O)c1noc2c1CCCCC2)Cc1ccccc1	-4	-4
N#CC1=C(S)NC(O)(c2ccccc2)C([n+]2ccc3ccccc3c2)C1c1ccc(F)cc1 (stereo unspecified)	75*	-2
CCOC(=O)N1CCN(C(=O)c2csc(Nc3cccc(C)n3)n2)CC1	-2	-11
Cc1ccccc1-n1[nH]c(C)c(C=Nc2ccc([N+](=O)[O-])cc2)c1=O	11	4
COc1ccc(-c2nc3cc(C)ccc3o2)cc1N	34	6
COc1cccc(C2C(C#N)=C(N)Oc3n[nH]c(C)c32)c1 (stereo unspecified)	-1	0
O=C(NCc1ccco1)N1CCc2nc3cc(-c4ccccc4Cl)[nH]n3c(=O)c2C1	68*	27
COc1ccc(NC(=O)CN(c2ccc(Cl)cc2)S(C)(=O)=O)cc1Cl	-2	6
Oc1ccc(C=Nc2ccc(-c3ccccc3)cc2)cc1	5	-20
CC(C)(C)S(=O)(=O)C(C#N)=CNN1CCCCC1	x	2
Cc1cc(NC(=O)CSc2nnc(C3COc4ccccc4O3)o2)no1 (stereo unspecified)	72*	5
Cc1cccc(CNC(=O)C2CCN(C(=O)c3cc4ccsc4[nH]3)CC2)c1	0	-1
